D1 agonist: activates the human D1 dopamine receptor; P21728; HEK293 T-REx D1 cells, calcium flux, agonist mode; 360,000 compounds, 1% hits; AID 504660; activation, % at 2 µM; in the data active means activation above about 30%
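Agonism was scored from calcium flux recorded over 180 s (1 read/s) after pintool compound addition, following a 10-cycle baseline. Cells were inducible force-coupled HEK293 TREx D1, plated overnight at 30 C and loaded with no-wash calcium dye.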
ERG Ets-DNA blk: blocks human ERG Ets domain binding to DNA | P11308 | fluorescence polarization, His-ERG Ets domain / labelled DNA | 370,000 compounds, 0.028% hits | Potency, µM (series often up to 76.9 µM), actives largely listed as inhibitors | AID 624246; active means well fitted inhibition curve with a large enough effect in the polarisation, with a control signal flat; inconclusive means small, poorly fitted or top-dose-only effect, or effect the other way, or a change in a side signal; inactive means no such curve, though single readings can be large or run the other way; the % refers to the polarisation;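 further: polarization taken with two DNA probes labelled with fluorescein and Texas red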
Target sequence (P11308 whole entry, looked up, the tested form may be a part): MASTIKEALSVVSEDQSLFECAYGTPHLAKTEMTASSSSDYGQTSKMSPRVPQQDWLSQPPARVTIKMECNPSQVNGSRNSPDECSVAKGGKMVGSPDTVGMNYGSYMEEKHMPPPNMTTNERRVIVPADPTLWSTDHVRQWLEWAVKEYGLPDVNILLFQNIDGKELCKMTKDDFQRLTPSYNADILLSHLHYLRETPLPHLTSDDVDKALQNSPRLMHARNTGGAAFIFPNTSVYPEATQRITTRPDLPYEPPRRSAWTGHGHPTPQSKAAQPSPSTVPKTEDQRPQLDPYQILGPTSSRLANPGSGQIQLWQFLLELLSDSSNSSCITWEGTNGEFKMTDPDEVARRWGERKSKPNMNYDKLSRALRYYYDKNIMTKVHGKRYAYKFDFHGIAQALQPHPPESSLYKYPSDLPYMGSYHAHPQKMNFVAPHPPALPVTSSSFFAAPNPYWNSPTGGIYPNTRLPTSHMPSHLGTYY
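His-tagged ERG Ets domain (1 uM in the protein solution; 300mM KCl, 50mM Tris-HCl, 1mM EDTA, 1mM DTT, pH 7.5) received compound, then a probe mix of 5 nM fluorescein-DNA and 100nM Texas-615-DNA. Fluorescence polarization was read for both dyes.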
D1 potentiator: enhances dopamine response at the human D1 receptor; P21728; HEK293 TREx D1 cells, calcium flux, dopamine EC20 potentiation; potentiation, % at 10 µM; 360,000 compounds, 0.036% hits; AID 504651; in the data active means potentiation above about 30%
D3 ag: agonists of human D3 dopamine receptor; max activation, %; P35462; D3R DiscoveRx beta-arrestin cells, luminescence, 90 min; 410,000 compounds, 0.58% hits; in the data active means max activation above about 30%
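Agonist-mode cell screen: cells plated at 1500/well and incubated overnight at 37 °C, then exposed to library compounds for 90 min at 37 °C. Detection reagent was added for 30–60 min at room temperature, and luminescence was read.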
D1 antag: blocks dopamine activation of the human D1 receptor. P21728. activity change, negative = inhibition, % at 10 µM. HEK293 TREx D1 cells, calcium flux, dopamine EC80; active compounds read low. 360,000 compounds, 3.2% hits. AID 504652; in the data active means activity change below about -30%
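Tetracycline-induced HEK293 Trex D1 cells, force-coupled to calcium, dye-loaded; compounds added and read 180 s, then EC80 dopamine added and calcium flux tracked kinetically another 180 s.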
DRD3 antagonist: blocks the human D3 dopamine receptor | D3R cells, DiscoveRx beta-arrestin luminescence, antagonist mode; active compounds read low | P35462 | max response, negative = inhibition, % | 360,000 compounds, 2.5% hits; in the data active means max response below about -50%; inconclusive means no clear call, values can overlap the other calls
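Cells plated overnight at 1500 cells/well, then exposed to library compounds with dopamine controls for 90 minutes at 37 degrees C. DiscoveRx reagent added for 30–60 minutes at room temperature; luminescence read, quantitative HTS format.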
Large screens that a line does not name were inactive; ! = not confirmed by another sample. Hits are enriched below; roughly 6.1% of the tested compounds scored in any of these assays.

O=C(CNC1CCCC1)Nc1ccc(S(=O)(=O)N2CCCCC2)cc1	none
CN(Cc1ccccc1O)CC1CCCN(CCc2ccc(Cl)cc2)C1 (stereo not given)	DRD3 antagonist -55
Nc1ccn([C@@H]2O[C@H](C(=O)Nc3cc(C(F)(F)F)cc(C(F)(F)F)c3)[C@@H](O)[C@H]2O)c(=O)n1	none (no result: D1 agonist, ERG Ets-DNA blk, D1 potentiator, D1 antag)
CC1CCCN(CC(=O)Nc2cccc([N+](=O)[O-])c2)C1 (stereo not given)	none
COc1ccc(/C=N/NC(=O)c2ccncc2)cc1CN1CCN(c2ccc(F)cc2)CC1	DRD3 antagonist -55
CCCCNc1c(-c2ccc(OC)c(Sc3ccc(OC)cc3)c2)nc2cnccn12	D3 ag 62.1 (no result: D1 agonist, D1 potentiator, D1 antag)
O=C(Oc1ccc(N2C(=O)CCC2=O)cc1)c1ccccc1Cl	none
CC1=CC=CC2=NC(=O)CC(C)(C(=O)N(CC(=O)NC3CCCC3)c3ccccc3C)N12 (stereo not given)	none
O=C(O)CC(C(=O)Nc1ccc(Cl)cc1Cl)C1CCCO1 (stereo not given)	D1 antag -63
CCc1ccccc1N(CC)C(=O)CCc1nc(-c2ccc(C)cc2)no1	D1 agonist 34.2
O=C(CCn1c(=O)oc2ccccc21)Nc1nc2ccccc2s1	none
Cc1ccc(S(=O)(=O)N[C@H](CNCc2ccccc2)C(C)C)cc1	DRD3 antagonist -91 (no result: D1 agonist, ERG Ets-DNA blk, D1 potentiator, D1 antag)
Cc1ccc(S(=O)(=O)NC2(C(F)(F)F)NC(=O)N(C)C2=O)cc1 (stereo not given)	none (no result: ERG Ets-DNA blk)
CC1(C)SCC(C(=O)O)NC1=O (stereo not given)	D1 antag -33.5
CCc1ccc(OCC(=O)Nc2ccncc2)c(Br)c1	none
CN(C)CCCN(C(=O)COc1ccc(Cl)cc1)c1nc2cc3c(cc2s1)OCO3	none
CCOc1ccc(NC(=O)NC23CC4CC(CC(C4)C2)C3)cc1	D1 antag -31.4
COc1ccc(-c2cc(-c3ccccc3)no2)cc1	D3 ag 34.6
COc1ccc(S(=O)(=O)N(CCc2ccccc2)CC(=O)Nc2cc(C)cc(C)c2)cc1OC	D1 antag -36.2 (no result: DRD3 antagonist)
CS(=O)(=O)N1CCN(c2ccc(NC(=O)c3ccc(-c4ccc(Cl)cc4)o3)cc2)CC1	none
Cc1ccc(S(=O)(=O)NCC(=O)OC(C(=O)c2ccccc2)c2ccccc2)cc1 (stereo not given)	none
CCN(CC)S(=O)(=O)c1cc(-c2nnc(-c3ccc(Br)cc3)o2)ccc1Br	DRD3 antagonist -65
Cc1cccc(-c2nn3c(=O)cc(CN4CCN(C(=O)c5ccccc5Br)CC4)nc3s2)c1	D1 antag -34 (no result: DRD3 antagonist)
Cc1ccc(S(=O)(=O)N(C)Cc2nc(-c3ccc(Br)cc3)no2)cc1	D1 antag -35.6
COc1ccc(NC(=O)c2cc3c(=O)n(Cc4cccnc4)ccc3nc2C)cc1OC	none (no result: DRD3 antagonist)
COc1cccc2cc(-c3nc4ccc(C)cc4[nH]3)c(=O)oc12	none (no result: DRD3 antagonist)
O=C(NC1(C(F)(F)F)NC(=O)N(CC2CCCCC2)C1=O)c1ccco1 (stereo not given)	DRD3 antagonist -51 (no result: ERG Ets-DNA blk)
CCOc1ccc(OCC(=O)OCC(=O)NCC2CCCO2)cc1 (stereo not given)	none
COC(=O)Cc1ccc(NC(=S)N2CCN(C)CC2)cc1	none
CCOc1nc(C)ccc1-c1noc(CC)n1	D1 antag -38
CSc1ccc(S(=O)(=O)NCc2ccccc2C)cc1	none
CC(C)OCCCNC(=O)CCN1C(=O)COc2ccccc21	none (no result: ERG Ets-DNA blk)
Cc1ccc(-c2cc(Cc3ccc(F)cc3)c(=O)[nH]n2)cc1	D1 antag -47
CCOC(=O)CCc1c(C)nc(SCCN2CCCC2)c(C#N)c1C	DRD3 antagonist -56
CCc1cccc(NC(=O)C(Cc2ccccc2)NS(=O)(=O)c2cccs2)c1 (stereo not given)	none (no result: DRD3 antagonist)
CCOc1cccc(C(=O)Nc2ccncc2)c1	D1 antag -32
CC(C(=O)NC1CCCC1)n1c(C2CCCC2)nc2ccccc21 (stereo not given)	none (no result: D1 agonist, ERG Ets-DNA blk, D1 potentiator, D1 antag)
CC1(C)CC2C1CCC1(O)CC2(C)CCC1N(O)c1ccc(C(=O)NCCO)cn1 (stereo not given)	D3 ag 40.0
N/C(=N\OC(=O)Cc1cccs1)c1ccccc1	D1 antag -38
CNC(=O)c1ccc(-c2ccccc2)s1	none
CC(=O)Nc1nonc1-c1nnc(SCC(=O)Nc2ccc(F)cc2F)n1-c1ccccc1	none (no result: DRD3 antagonist)
NS(=O)(=O)c1cccc(NC(=O)CSc2ncc(C(F)(F)F)cc2Cl)c1	none
COc1ccc(NC(=O)CCCN(C)S(=O)(=O)c2ccc(C)cc2)cc1	D1 antag -60
COc1ccccc1C(=O)NC(=S)Nc1ccc(Cc2ccncc2)cc1	D1 potentiator 39
CCOC(=O)C1CCCN(c2c(N3CCN(c4ccccn4)CC3)c(=O)c2=O)C1 (stereo not given)	D1 antag -52
CCN1CCN(c2ccc(S(=O)(=O)N3CCCCC3)cc2NC(=O)c2ccc(C)o2)CC1	D1 antag -48
COc1cc(NC(=O)[C@@H]2CCCN(S(=O)(=O)c3cccc4cccnc34)C2)cc(OC)c1OC	D3 ag 43
Cc1ccc(NC(=O)C2CCN(S(=O)(=O)c3ccc(Cl)c(C(F)(F)F)c3)CC2)nc1	D1 antag -39.1
NS(=O)(=O)c1ccc(CCNC(=O)CNCCc2ccc(C(F)(F)F)cc2)cc1	none
Cc1cc(C)c(NC(=O)Cn2nnc(C(=O)Nc3ccc(F)cc3F)c2N)c(C)c1	D1 antag -68!
NCc1ccc(S(N)(=O)=O)cc1	none
Cc1cc(C)cc(NC(=O)CCn2c(=O)c3cccn3c3ccccc32)c1	none
Fc1ccc(-c2nc3cnccn3c2NC2CCCC2)cc1	D1 antag -36
COc1ccc(CNC(=O)C2CCN(S(=O)(=O)c3ccc(C)cc3)CC2)cc1	none (no result: DRD3 antagonist)
COCCNC(=O)C1(C)CCN(Cc2cccc(Oc3ccccc3)c2)C1 (stereo not given)	none (no result: D1 agonist, ERG Ets-DNA blk, D1 potentiator, D1 antag)
CNS(=O)(=O)c1cccc(C(=O)OCC(=O)c2c(N)n(C)c(=O)n(C)c2=O)c1	D1 antag -32.4
Cc1cc(C)nc(NS(=O)(=O)c2ccc(NC(=O)C3COc4ccccc4O3)cc2)n1 (stereo not given)	D1 antag -60
COc1ccc(/C=N/NC(=O)Cn2cnc3c2c(=O)n(C)c(=O)n3C)c(OC)c1OC	none
Cc1ccc2nc(SCC(=O)NCc3ccc(S(N)(=O)=O)cc3)[nH]c2c1	none
COc1cc(NC(=S)N2CCN(C/C=C/c3ccccc3)CC2)cc(OC)c1	none
O=C(CCc1ccccc1)NC1CC(=O)N(c2cccc(F)c2)C1 (stereo not given)	none (no result: D1 antag, DRD3 antagonist)
COc1ccccc1-c1cccc(-c2nc(C(=O)Nc3nccs3)cc3c2[C@@H](CCO)N(C(C)=O)C3)c1	none (no result: D1 agonist, ERG Ets-DNA blk, D1 potentiator, D1 antag)
COc1cccc(NC(=O)CCS(=O)(=O)c2ccc3c(c2)oc(=O)n3C)c1	D1 antag -30.0!
CNC(=S)N/N=C/c1ccccc1Cl	none
Clc1cccc(CN2CCc3c([nH]c4ccccc34)C2)c1Cl	none

Screening data from PubChem BioAssay.
